# Assay results from the supplement of paper PMC8728848.
# The sample as a whole holds a higher share of the strongest signals than the screen did.
# Key:
# Assay in all cases: glycan array binding signal (z-score within array); higher = stronger binding
# Conditions in all cases: glycan notation: IUPAC condensed, linker removed
# [1] = target: Fuc(a1-2)[Gal(a1-3)]Gal(b1-4)GlcNAc
# Summary of the method: (§1)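 Negative Z-scores can be read as non-binding. The Z-score is calculated within each array and then averaged across arrays of one protein sequence at different concentrations or buffers and across linkers. Arrays, 3228 in all, were curated from the Consortium for Functional Glycomics database and kept only where the protein sequence was available.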
# [2] = target: Fuc(a1-2)[GalNAc(a1-4)]Gal(b1-4)GlcNAc
# Summary of the method: as §1
# Gal(b1-3)GalNAc = target: Gal(b1-3)GalNAc
# Summary of the method: as §1
# [3] = target: Gal(b1-3)GalNAc(b1-3)Gal(a1-4)Gal(b1-4)Glc
# Summary of the method: as §1
# [4] = target: Gal(b1-3)GlcNAc(b1-3)Gal(b1-4)Glc
# Summary of the method: as §1
# Gal(b1-4)Glc6S = target: Gal(b1-4)Glc6S
# Summary of the method: as §1
# [5] = target: Gal(b1-4)GlcNAc(b1-3)Gal(b1-4)Glc
# Summary of the method: as §1
# Gal3S(b1-4)Glc = target: Gal3S(b1-4)Glc
# Summary of the method: as §1
# Gal3S6S(b1-4)GlcNAc6S = target: Gal3S6S(b1-4)GlcNAc6S
# Summary of the method: as §1
# GalNAc(a1-3)Gal = target: GalNAc(a1-3)Gal
# Summary of the method: as §1
# Glc(a1-6)Glc(a1-6)Glc = target: Glc(a1-6)Glc(a1-6)Glc
# Summary of the method: as §1
# [6] = target: GlcNAc(b1-2)Gal(b1-3)GalNAc
# Summary of the method: as §1
# [7] = target: Man(a1-2)Man(a1-2)Man(a1-6)[Man(a1-3)]Man
# Summary of the method: as §1
# [8] = target: Man(a1-2)Man(a1-3)[Man(a1-2)Man(a1-6)]Man(a1-6)[Man(a1-2)Man(a1-2)Man(a1-3)]Man(b1-4)GlcNAc(b1-4)GlcNAc
# Summary of the method: as §1
# Man(a1-3)[Man(a1-6)]Man = target: Man(a1-3)[Man(a1-6)]Man
# Summary of the method: as §1
# [9] = target: Neu5Ac(a2-3)Gal(b1-3)GlcNAc
# Summary of the method: as §1
# Neu5Ac(a2-3)Gal(b1-4)Glc = target: Neu5Ac(a2-3)Gal(b1-4)Glc
# Summary of the method: as §1
# [10] = target: Neu5Ac(a2-3)Gal(b1-4)GlcNAc6S
# Summary of the method: as §1
# [11] = target: Neu5Ac(a2-6)Gal(b1-4)GlcNAc(b1-3)Gal(b1-4)GlcNAc
# Summary of the method: as §1
# Neu5Ac(a2-6)GalNAc = target: Neu5Ac(a2-6)GalNAc
# Summary of the method: as §1
binder,measurement,setting,value
"DCAL1 (Homo sapiens), Q8IZS7 (protein) MVSNFFHVIQVFEKSATLISKTEHIGFVIYSWRKSTTHLGSRRKFAISIYLSEVSLQKYDCPFSGTSFVVFSLFLICAMAGDVVYADIKTVRTSPLELAFPLQRSVSFNFSTVHKSCPAKDWKVHKGKCYWIAETKKSWNKSQNDCAINNSYLMVIQDITAMVRFNI",glycan array binding signal (z-score),[1],-0.172
same,glycan array binding signal (z-score),[2],-0.139
same,glycan array binding signal (z-score),Gal(b1-3)GalNAc,-0.214
same,glycan array binding signal (z-score),[3],-0.25
same,glycan array binding signal (z-score),[4],-0.181
same,glycan array binding signal (z-score),Gal(b1-4)Glc6S,-0.212
same,glycan array binding signal (z-score),[5],1.75
same,glycan array binding signal (z-score),Gal3S(b1-4)Glc,-0.249
same,glycan array binding signal (z-score),Gal3S6S(b1-4)GlcNAc6S,1.34
same,glycan array binding signal (z-score),GalNAc(a1-3)Gal,-0.202
same,glycan array binding signal (z-score),Glc(a1-6)Glc(a1-6)Glc,-0.234
same,glycan array binding signal (z-score),[6],-0.121
same,glycan array binding signal (z-score),[7],-0.251
same,glycan array binding signal (z-score),[8],5.03
same,glycan array binding signal (z-score),Man(a1-3)[Man(a1-6)]Man,-0.223
same,glycan array binding signal (z-score),[9],-0.253
same,glycan array binding signal (z-score),Neu5Ac(a2-3)Gal(b1-4)Glc,-0.211
same,glycan array binding signal (z-score),[10],-0.184
same,glycan array binding signal (z-score),[11],-0.203
same,glycan array binding signal (z-score),Neu5Ac(a2-6)GalNAc,0.533
